WT yeast gro inh = growth inhibition of WT strain, primary screen, mitochondrial fusion inhibitor project, WT and mutant strains, chemical genetic; mitochondrial fusion phenotypic screen; inhibition, % at 10 µM; hit rate 2.1% among 190,000; AID 1362, 2008; in the data active = inhibition above about 58%; tested in S. cerevisiae
Autophagy HCS = autophagy modulators in MEF cells, primary screen, imaging, high-content, MEF GFP-LC3 | MEF GFP-LC3 puncta imaging; test concentration mostly 10 µM | hit rate 0.98% among 190,000 | calls only at 10 µM (by protocol);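 active = percentage of spot-positive cells more than 3 SD above its plate mean, without a fluorescence outlier flag or 80% toxicity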
Lmaj promast = Leishmania major promastigote growth inhibition, primary screen. Leishmania major promastigotes, resazurin fluorescence viability. inhibition, % at 10 µM. hit rate 9% among 200,000; in the data active = inhibition above about 50%;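 note: promastigotes grown with compound for 44 hours at 28 °C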
Ins promoter up = insulin promoter activators in MIN6 cells, imaging, high-content screening, mouse beta cells; AID 1625, 2009; hit rate 0.3% among 190,000; MIN6 insulin promoter-GFP reporter; active compounds read high; z-score at 5 µM;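 active = z-score above 3 at 5 µM with at least 500 cells counted in the well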
Insulin prom inh = inhibitors of insulin promoter-driven GFP, primary screen, imaging, TRM-6 cells (human fetal islet line), eGFP reporter, cell count. reporter expression induced with tamoxifen. inhibition, % at 2 µM. hit rate 0.9% among 130,000;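 active = inhibition above the mean plus 3 SD, with well images judged a real hit on visual review, cut at about 60% in these data, passing the limit was not always enough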
Numbers stand for hits; 0 = inactive; ? = inconclusive; - = no result given; + = active, no number. Hits are enriched below; roughly 11% of the tested compounds scored in any of these assays.

SMILES	WT yeast gro inh	Autophagy HCS	Lmaj promast	Ins promoter up	Insulin prom inh
Fc1cccc(CN2CCN3CCCC3C2C2CCCCC2)c1 (configuration not stated)	0	0	89	0	0
CCOC(=O)C1=C(C)C(c2cccc(Oc3ccccc3)c2)NC(=S)N1 (configuration not stated)	66	0	0	0	-
CC(=O)NCc1ccc(C(=O)CCl)s1	0	0	100	0	0
CCOc1cc(CN2CCC(CO)(Cc3cccc(C(F)(F)F)c3)CC2)ccc1OC	0	0	85	0	-
COc1ccc(Oc2ccc(N/C=C/C(=O)C(C)(C)C)cc2)cc1	0	0	0	0	-
O=C(C1CCCCC1)N(Cc1ccccc1)c1ccccn1	84.1	0	0	0	0
Cc1csc(NC(=O)c2cc3c(s2)-c2ccccc2OC3)n1	0	-	0	-	-
COc1ccccc1Nc1cc(C(=O)N2CCc3ccccc3C2)c2ccccc2n1	0	0	0	0	0
Cn1cc(C(=O)c2ccc(Cl)cc2Cl)cc1C(=O)N/N=C(\N)COc1ccc(Cl)cc1Cl	0	0	100	0	0
CCOC(=O)C1CCN(C(=O)c2ccccc2NS(=O)(=O)c2ccc(F)cc2)CC1	0	0	53	0	0
COc1ccc(NC(=O)CSc2nc3ccccc3c(=O)n2CCCN2CCC(C)CC2)c(OC)c1	0	0	55.2	0	0
O=C(NC(=S)NCCC1=CCCCC1)c1ccc(Br)o1	75.9	0	0	0	-
OCCNc1nc(Nc2ccccc2)nc(Nc2ccccc2)n1	0	0	0	0	0
CCOc1cccc(/C=N/NC(=S)Nc2cc(S(=O)(=O)N3CCOCC3)ccc2N2CCOCC2)c1O	0	0	85	?	0
Nc1nonc1C(=O)NCCNS(=O)(=O)c1ccc(F)cc1	0	0	0	0	0
OC(COCCC12CC3CC(CC(C3)C1)C2)CN1CCCC1 (configuration not stated)	0	0	91.3	0	-
CCNc1nc(CSc2ccccc2)nc2sc(C)c(C)c12	67	0	0	0	-
NC(=O)C1CCN(C2CC(=O)N(c3ccc(F)c(Cl)c3)C2=O)CC1 (configuration not stated)	0	0	0	0	0
C(#Cc1ccccc1)C[N+]1(CC#Cc2ccccc2)CCCCC1	0	0	100	0	0
O=C(Nc1cc(S(=O)(=O)N2CCCC2)ccc1OCC(F)(F)F)c1ccccc1F	0	0	0	-	0
Cc1cccc(-n2c(SCc3ccc(C#N)cc3)nnc2-c2c[nH]c3ccccc23)c1	0	0	98	0	0
O=C(NCc1ccc(F)cc1)C1CCCN(S(=O)(=O)c2cccnc2)C1 (configuration not stated)	0	0	0	3.46	-
NNC(=O)CSc1cccc2cccnc12	0	0	0	0	0
O=C(CSc1ccccc1)NCCCc1ccccc1	0	0	0	0	-
COC(=O)c1ccc(Nc2cc(C)nc(-c3ccccc3O)n2)cc1	0	0	0	0	0
SMILES	WT yeast gro inh	Autophagy HCS	Lmaj promast	Ins promoter up	Insulin prom inh
COc1ccc(CNS(=O)(=O)c2cccc(S(=O)(=O)N3CCOCC3)c2)cc1	0	0	0	-	0
C=CCC1(NCc2ccco2)CCN(CC)CC1	0	0	0	-	-
Cc1ccc(C2C3=C(CCCC3=O)Nc3c2c(C)nn3-c2ccccn2)o1 (configuration not stated)	0	0	0	0	-
CCS(=O)(=O)N1CCN(C2CCC(C)CC2)CC1 (configuration not stated)	0	0	90.3	0	0
O=Cc1cccn1-c1ccc2ccccc2c1	0	0	0	0	0
CCN1C(=O)c2ccccc2Sc2ccc(C(=O)NCCCN3CCOCC3)cc21	0	0	0	0	-
C=C(C)C(=O)Nc1ccc2c(c1)OCCOCCOCCO2	-	-	-	0	-
COc1ccc2[nH]c3c(=O)n(CCCCC(=O)NCCC(C)C)c(=S)[nH]c3c2c1	0	0	0	0	-
CC1CCCC(NC(=O)c2cn(C)c3ccc(S(=O)(=O)N4CCCC4)cc3c2=O)C1C (configuration not stated)	0	0	62.9	0	-
Cc1sc2nc(CSc3ccccc3)nc(NCCN(C)C)c2c1C	0	0	92	0	0
Cn1ncc(Br)c1C(=O)Nc1cccc(C(F)(F)F)c1	-	-	-	0	-
Cc1cc(C)nc(N/C(=N\S(=O)(=O)Cc2ccccc2)Nc2ccc(F)c(Cl)c2)n1	0	0	0	-	0
Cc1ccc(S(=O)(=O)Nc2ccccc2-c2ccccc2)cc1	0	+	0	0	0
Cc1[nH]n(-c2ccc([N+](=O)[O-])cc2)c(=O)c1C=NCCN1CCN(C(=O)C(C)C)CC1	63	0	0	0	0
